Screening results (PubChem)
Compounds with a hit are over-represented: about 2.2% of the library has one in this group of screens.
GALK inhibitor: qHTS Assay for Inhibitors of Human Galactokinase (GALK); P51570; Purified GALK, Kinase-Glo residual ATP luminescence; Potency, µM (titrated, usually from 57.5 µM), without a hit: top-dose activity change, negative = inhibition, most hits filed as inhibitors; 270,000 compounds, 0.007% hits; AID 1868, 2009; further: potency means the concentration at half of the fitted maximal effect; on the % scale 0 is the no-effect control and ±100 the full control effect
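Quantitative HTS: GALK 5 nM, ATP 35 uM, galactose 100 uM, 1 h room temperature, then luciferase-based ATP detection.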
Nrf2 ARE act: qHTS of Nrf2 Activators; Potency, µM (doses to about 46.1 µM), for inactives: at the top dose activation, actives largely listed as activators; AREc32 ARE-luciferase reporter (MCF7-derived line), luminescence, 24 h; 410,000 compounds, 0.31% hits; further: potency means the concentration at half of the fitted maximal effect; % of control where 0% means no effect; nearly all actives have a fitted effect of over 65% in size
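Luciferase luminescence (Steady-Glo, 30 min at room temperature) served as the read-out of ARE activation in AREc32 cells treated with compounds for 24 hr at 37 deg C.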
A549 tox-1: Nrf2 qHTS screen for inhibitors: counterscreen for cytotoxicity; AID 504648, 2011; 390,000 compounds, 0.16% hits; A549 ARE-Fluc cells, CellTiter-Fluor viability, 18-24 h; Potency, µM (series often up to 46 µM), for the others: at the highest dose activity change, negative = cytotoxicity, actives largely listed as inhibitors; further: potency means the concentration at half of the fitted maximal effect; on the % scale 0 is the no-effect control and ±100 the full control effect
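A549 ARE-Fluc cells in 5% FBS OPTI-MEM, 5000 cells/well, rested 2 h then exposed to compounds in concentration-response for 18-24 h at 37 °C. Viability by CellTiter-Fluor fluorescence (Ex 405/Em 525) after 30 min; luciferase luminescence (BugLite, 15 min, RT) read afterwards.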
miR-21 act: qHTS Assay for Modulators of miRNAs and/orActivators of miR-21; 340,000 tested, under 10 active; AID 2288, 2010; Potency, µM (highest dose often 38.3 µM), without a hit: top-dose activity change, positive = activation, usual class: activators; HeLa miR-21 FLuc reporter, luciferase, 48 h;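 further: % of control where 0% means no effect; miR-21 action dims this reporter so a rising signal means less miR-21 action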
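Using DMEM plus 10% FBS, HeLa miR-21-FLuc cells are incubated with test compounds (final up to about 40uM) for 48 hours; firefly luciferase signal is then imaged following reagent-mediated lysis.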
PI4K2A block: qHTS for small molecular inhibitors of PI4K2A | Phosphatidylinositol 4-kinase type 2-alpha (Homo sapiens), Q9BTU6 | purified PI4K2A, ADP-Glo luminescence, 1 h; hits give low values | activity change, negative = inhibition, % at 76.9 µM | 420,000 compounds, 0.13% hits; in the data active means activity change below about -50%; inconclusive means mostly about -30% to -49%;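 further: -100% = wells without enzyme as full effect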
Target sequence (Q9BTU6 whole entry, looked up): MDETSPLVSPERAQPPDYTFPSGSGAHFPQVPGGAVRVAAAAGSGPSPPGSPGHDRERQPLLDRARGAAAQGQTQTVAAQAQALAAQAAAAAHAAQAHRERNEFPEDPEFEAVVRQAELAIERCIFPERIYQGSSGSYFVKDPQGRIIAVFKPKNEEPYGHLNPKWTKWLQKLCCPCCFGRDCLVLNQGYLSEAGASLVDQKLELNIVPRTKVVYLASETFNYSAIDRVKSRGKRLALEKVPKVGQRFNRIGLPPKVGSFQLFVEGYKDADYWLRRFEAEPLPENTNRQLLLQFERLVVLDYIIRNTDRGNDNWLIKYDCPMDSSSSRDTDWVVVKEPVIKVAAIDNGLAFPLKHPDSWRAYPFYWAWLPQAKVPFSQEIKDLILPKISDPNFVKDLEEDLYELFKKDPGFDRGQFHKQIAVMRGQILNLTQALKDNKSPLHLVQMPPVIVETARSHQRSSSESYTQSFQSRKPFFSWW
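In this quantitative HTS, ADP production by PI4K2A was quantified luminescently after 1 h at ambient temperature; 100 microM adenosine served as plate-quality control.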
Nrf2 inh: Nrf2 qHTS screen for inhibitors; AID 504444, 2011; A549 ARE-Fluc reporter, luciferase luminescence, 18-24 h; Potency, µM (top dose mostly 46 µM), inactives show at the highest dose activity change, negative = inhibition, hits mostly inhibitors; 360,000 compounds, 2.1% hits; further: potency means the concentration at half of the fitted maximal effect; on the % scale 0 is the no-effect control and ±100 the full control effect; nearly all actives have a fitted effect of over 60% in size
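Nrf2 activity is the BugLite luminescence, read 15 min after reagent at room temperature, following CellTiter-Fluor cytotoxicity readout (30 min, 37C). Compound titrations were applied for 18-24 h to 5000 A549 ARE_Fluc cells/well in 5% FBS OPTI-MEM.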
FLuc counter 3: Nrf2 qHTS screen for inhibitors: Purified Fluc Biochemical Counterscreen for Hit Validation. shares compounds with Nrf2 inh. purified firefly luciferase, luminescence inhibition. Potency, µM (doses to about 57.5 µM), for inactives: at the top dose activity change, negative = inhibition, most hits filed as inhibitors. 1,400 compounds, 4% hits. AID 720522, 2013; further: potency means the concentration at half of the fitted maximal effect; on the % scale 0 is the no-effect control and ±100 the full control effect; nearly all actives have a fitted effect of over 65% in size
A549 tox-2: Nrf2 qHTS screen for inhibitors: A549 ARE-Fluc Cytotoxicity Counterscreen for Hit Validation | shares compounds with Nrf2 inh | A549 ARE-Fluc cells, cytotoxicity counterscreen | Potency, µM (doses to about 46.1 µM), inactives show top-dose activity change, negative = cytotoxicity, hits mostly inhibitors | 1,400 compounds, 2% hits | AID 720523, 2013;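 further: potency means the concentration at half of the fitted maximal effect; cells exposed to compounds for 18 to 24 hours; on the % scale 0 is the no-effect control and ±100 the full control effect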
Nrf2 ARE inh: Nrf2 qHTS screen for inhibitors: Nrf2 A549 ARE-Fluc Confirmation Assay for Hit Validation; shares compounds with Nrf2 inh; A549 ARE-firefly luciferase reporter, luminescence; Potency, µM (top dose mostly 46.1 µM), for inactives: at the top dose activity change, negative = inhibition, hits mostly inhibitors; 1,400 compounds, 74% hits; AID 720524, 2013; further: potency means the concentration at half of the fitted maximal effect; on the % scale 0 is the no-effect control and ±100 the full control effect; nearly all actives have a fitted effect of over 65% in size
Active calls of the source: *; ? = inconclusive; / = no result shown. Unless noted, the call rests on the fitted dose curve; in most records, active means well fitted curve in the direction sought with a large enough effect; inconclusive means small, poorly fitted or top-dose-only effect, or another doubt; inactive means no such curve, though single readings can be large; an effect the other way counts as inactive or inconclusive.

SMILES | GALK inhibitor | Nrf2 ARE act | A549 tox-1 | miR-21 act | PI4K2A block | Nrf2 inh | FLuc counter 3 | A549 tox-2 | Nrf2 ARE inh
COc1ccc(-n2c(SCC(=O)NNC(=S)Nc3ccccc3)nc3ccccc3c2=O)cc1 | / | / | / | / | 12 | / | / | / | /
CCCCOc1cccc(C(=O)Nc2ccc3oc(-c4cccnc4)nc3c2)c1 | / | -1% | -11% | -2% | -2 | 6.5µM* | -16% | -1% | 7.3µM*
CC1CC2(C)C(=CC1=O)CCC1C2C(O)CC2(C)C1CCC2(O)C(=O)CO (stereo unspecified) | / | 0% | 1% | / | -6 | 0.12µM* | 3% | -5% | 0.18µM*
CN1CCc2sc(NC(=O)Cc3ccccc3)c(C(=O)Nc3ccc(Cl)cc3)c2C1 | / | / | -3% | / | / | 18% | / | / | /
Fc1ccc2[nH]c3c(N4CCc5ccccc5C4)ncnc3c2c1 | 4% | 4% | ? | ? | 3 | 7.3µM* | -15% | -16% | /
CN(CC(=O)Nc1ccccc1Br)c1ncnc2sccc12 | -3% | 0% | -8% | 1% | -5 | 9.2µM* | 4% | 1% | ?
Clc1ccc(C=NNc2ccccn2)c(Cl)c1 | / | ? | 2% | / | 5 | ? | / | / | /
Cc1cc2cc(C(c3nnnn3CC3CCCO3)N3CCCc4ccccc43)c(=O)[nH]c2cc1C (stereo unspecified) | -6% | 4% | -28% | -14% | 1 | ? | / | / | /
COc1cc(NC(=O)c2ccccn2)ccc1NC(=O)c1ccccc1Cl | / | / | / | / | -7 | / | / | / | /
CCC(=O)N1CCc2cc(Br)c(S(=O)(=O)NCCCN(CC)Cc3ccccc3)cc21 | / | / | / | / | -2 | / | / | / | /
CC(C)(CNC(=O)CO/N=C1/C=C2CCC3C(C(O)C[C@@]4(C)C3CC[C@]4(O)C(=O)CO)[C@@]2(C)CC1)C(O)C(=O)O (stereo partly specified) | -3% | 0% | -3% | -31% | -13 | 1.8µM* | -2% | -2% | /
O=C(Nc1ccc(NC(=O)c2ccccc2Cl)c(Cl)c1)c1ccccn1 | / | / | / | / | -2 | / | / | / | /
COC(=O)[C@]12C[C@H](CC(=O)NCCCCc3ccccc3)C(=O)N(CCc3ccc(OC)c(OC)c3)C1=C[C@H](C(C)C)O[C@@H]2C1CC1 | / | / | / | / | 1 | / | / | / | /
COc1cccc(C2C(C#N)=C(NC(=O)CCc3ccccc3)Oc3ccc4ccccc4c32)c1 (stereo unspecified) | / | / | -3% | / | / | 10% | / | / | /
Cc1cc(Cl)c(S(=O)(=O)N2CCSCC2)cc1OCC(=O)NC1CCCCC1 | 4% | 2% | ? | 15% | 1 | 6.5µM* | -1% | -24% | 4.6µM*
Cn1nc(C(C)(C)C)cc1C(=O)NCc1cc(F)cc2c1OCOC2 | -4% | 0% | -2% | ? | -3 | ? | -1% | -9% | 3.7µM*
Cc1cc(Cl)c(S(=O)(=O)NC2CCCC2)cc1OCC(=O)NC1CCCCC1 | 1% | 0% | -30% | 25% | -5 | 6.5µM* | 3% | -13% | 7.3µM*
